Compounds with a hit are over-represented: about 2.1% of the library has one in this group of screens.
F508del corr – correctors of CFTR F508del function in bronchial epithelial cells | AID 720511 | actives 0.36% (n = 350,000) | CFBE cells, YFP halide quenching; stimulated with forskolin plus potentiator P3; % fluorescence drop versus neutral controls | activity (quench increase), % at 7.58 µM;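 active = mean added fluorescence quench of at least 8% versus neutral control, with both replicates also reaching 8%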;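 also: cells transiently co-express mutant CFTR-F508del with the halide-sensitive YFP; corrector assay measuring rescue of mutant channel to the surface after 24 h compound exposure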
ERAP1 inh – inhibitors of human ERAP1 aminopeptidase; AID 652197; Q9NZ08; inhibition, % at 10.7 µM; recombinant ERAP1, Leu-AMC fluorescence, 60 min; actives 0.15% (n = 340,000);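 active = mean replicate inhibition of at least 30%, or all replicates individually reaching that 30% level; inactive = mean below 30% and not every replicate reaching it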;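 also: 0% = neutral control wells and 100% = L-leucinethiol positive control wells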
Target sequence (Q9NZ08 whole entry, looked up): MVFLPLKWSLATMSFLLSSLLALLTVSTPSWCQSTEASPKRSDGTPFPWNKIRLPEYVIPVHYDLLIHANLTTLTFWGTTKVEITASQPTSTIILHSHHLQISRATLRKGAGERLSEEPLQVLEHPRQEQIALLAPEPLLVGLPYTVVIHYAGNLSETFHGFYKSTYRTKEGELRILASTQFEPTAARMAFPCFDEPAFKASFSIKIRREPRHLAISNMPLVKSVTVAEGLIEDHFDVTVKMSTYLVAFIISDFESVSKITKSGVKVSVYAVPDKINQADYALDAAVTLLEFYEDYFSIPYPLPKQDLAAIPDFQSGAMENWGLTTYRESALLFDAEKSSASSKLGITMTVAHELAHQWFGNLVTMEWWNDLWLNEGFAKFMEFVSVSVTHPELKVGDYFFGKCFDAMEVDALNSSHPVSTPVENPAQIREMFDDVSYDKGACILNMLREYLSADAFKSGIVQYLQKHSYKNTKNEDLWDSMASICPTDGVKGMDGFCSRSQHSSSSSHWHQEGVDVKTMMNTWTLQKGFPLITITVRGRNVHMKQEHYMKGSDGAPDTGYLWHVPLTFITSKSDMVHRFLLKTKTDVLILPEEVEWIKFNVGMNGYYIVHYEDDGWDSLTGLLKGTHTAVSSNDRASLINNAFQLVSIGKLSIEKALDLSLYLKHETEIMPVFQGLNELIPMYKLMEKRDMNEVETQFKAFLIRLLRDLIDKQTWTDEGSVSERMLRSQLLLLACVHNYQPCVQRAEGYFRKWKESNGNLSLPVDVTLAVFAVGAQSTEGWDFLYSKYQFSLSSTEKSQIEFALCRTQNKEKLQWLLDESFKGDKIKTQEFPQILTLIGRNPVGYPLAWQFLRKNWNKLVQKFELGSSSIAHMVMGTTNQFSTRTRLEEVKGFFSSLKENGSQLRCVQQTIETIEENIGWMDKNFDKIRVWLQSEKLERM
ARNT TACC3 PPI – disruptors of human ARNT/TACC3 interaction; AlphaScreen His-ARNT PAS-B/GST-TACC3 binding, luminescence; TACC3 fragment carries E629A point mutation; inhibition, % at 9.99 µM; actives 0.66% (n = 390,000); Q9Y6A5;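 active = mean inhibition of replicates at least 50% and at least half of replicates each reaching 50%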;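 also: 0% = complete ARNT plus TACC3 wells and 100% = ARNT alone without TACC3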
PvdQ acylase – blocks Pseudomonas aeruginosa PvdQ acylase activity; purified PvdQ acylase, fluorescence plate reader; inhibition, % at 10 µM; actives 0.063% (n = 340,000); in the data active = inhibition above about 30%, passing the limit was not always enough;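 also: 0% = vehicle neutral wells and 100% = reference inhibitor wells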
rRNA inh HTS – inhibitors of bacterial rRNA selective over humanized ribosomes | E. coli WT GFP vs humanized-ribosome RFP mutants, fluorescence, 24 h; hits give low values; DMSO median 0, no signal -100 | GFP signal change (wild-type ribosome), % (concentration not given with the values) | actives 1.6% (n = 350,000) | AID 720706;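 active = significant combined selectivity score with lowered wild-type GFP, culture density cut under 30%, mutant RFP and density less affected; inactive = any of these conditions unmet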
* marks the source's active call; other numbers are inactive results; . = no result shown; ! = not active in a repeat.

SMILES	F508del corr	ERAP1 inh	ARNT TACC3 PPI	PvdQ acylase	rRNA inh HTS
Cc1c(C(=O)NNc2c(Cl)cccc2Cl)n(C)oc1=O	0	-1	3	-1	-22*
O=C(/C=C1\C(=O)Nc2ccccc21)/C=C1\C(=O)Nc2ccccc21	0	3	1	-10	4
Cc1cc(C)c2sc(N(CCN(C)C)C(=O)c3c(F)cccc3F)nc2c1	1	-7	14	-11	-37*
COC(=O)c1scc(S(=O)(=O)C(C)C)c1N/N=C(\C#N)C(=O)c1ccc(Cl)cc1	-1	5	-7	-10	-43*
O=C(Nc1ccc(Cl)cc1)N1C[C@@H]2[C@H](c3ccccc31)[C@@H](CO)N2CC1CCCCC1	0	-3	2	.	-58
O=C(C[C@@H]1C[C@H]2c3cc(NC(=O)c4cccnc4)ccc3O[C@H]2[C@@H](CO)O1)NCCN1CCCCC1	0	1	-6	.	2
COc1ccc(NC(=O)/C=C/c2ccccc2[N+](=O)[O-])c(OC)c1	.	-1	-3	-11	-23*
CN1CCN(C(=O)C[C@@H]2CC[C@@H]3[C@@H](COc4ccc(NC(=O)C5CC5)cc4C(=O)N3C)O2)CC1	-3	0	-6	.	3
C[C@@H]1CN([C@@H](C)CO)C(=O)c2cccc(NC(=O)c3ccncc3)c2O[C@@H]1CN(C)Cc1ccc(-c2ccccc2)cc1	3	4	-2	-3	-19*!
C=CCOc1ccc(CN(C)CC(=O)Nc2ccccc2[N+](=O)[O-])cc1	-1	-2	5	-5	-24*
CCOc1ccc(C(=O)NCC(=O)NNC(=O)c2cc(C)oc2C)cc1OCC	16*	-1	-9	-4	14
NS(=O)(=O)c1ccc(NC(=O)COC(=O)/C(=C/c2cccs2)c2cccs2)cc1	5	.	-5	-1	-18*
CCOC(=O)COC(=O)c1ccc(O)cc1	.	.	1	-3	.
O=c1c2ccccc2sc2c(CO)ccc(NCCN3CCCCC3)c12	17*	2	30	-8	.
CN1C(=O)c2oc3ccccc3c(=O)c2C1c1ccncc1 (stereo not given)	.	.	93*	-23	.
Cc1ccc(S(=O)(=O)CCC(=O)NCCc2ccc(Cl)cc2)cc1	-4	1	2	8	0
CN(C)C(=O)C[C@@H]1CC[C@H]2[C@H](COc3ccc(NC(=O)Nc4cccc(Cl)c4)cc3C(=O)N2C)O1	2	0	9	.	-2
COCc1cc(C)nc(SCc2ccccc2)c1C#N	0	.	-4	-5	-15
CC(C(=O)NC1C=CS(=O)(=O)C1)N1C(=O)/C(=C\c2ccccc2)SC1=S (stereo not given)	3	2	6	-11	-16*
Fc1ccc(C2NC(=S)NC3=C2N2CCC3CC2)cc1 (stereo not given)	1	1	0	-15	5
COc1ccc(N2CCN(c3ccc(N4C(=O)COCC4=O)cc3[N+](=O)[O-])CC2)cc1	.	.	40	13	.
COc1ccccc1C(=O)Nc1ccc2c(c1)C(=O)N(C)[C@@H]1CC[C@H](CC(=O)NCc3ccc(Cl)c(Cl)c3)O[C@@H]1CO2	-1	-3	-3	.	-4
O=C(C[C@@H]1CC[C@@H]2[C@H](COC[C@H](O)CN2Cc2cc(F)cc(F)c2)O1)NC1CCCC1	1	-2	-6	.	1
CC1(C)CC(=O)C(C2C3=C(CC(C)(C)CC3=O)Oc3ccc4ccccc4c32)C(=O)C1 (stereo not given)	1	3	13	1	8
CCCNC(=O)C[C@H]1CC[C@@H]2[C@@H](COc3ccc(NS(=O)(=O)c4ccccc4C)cc3C(=O)N2C)O1	-2	1	-2	.	-5
SMILES	F508del corr	ERAP1 inh	ARNT TACC3 PPI	PvdQ acylase	rRNA inh HTS
Cc1cc(=O)[nH]c(N/N=C/CCc2ccccc2)n1	.	-2	.	6	-27*
CCS(=O)(=O)Nc1ccc2c(c1)C(=O)N(C)C[C@@H](OC)[C@H](C)CN(C(=O)COC)[C@@H](C)CO2	-3	.	.	.	0
Cc1c(O)c(=O)n(-c2ccccc2)n1C	4	-1	-6	-6	-16*
CCOC(=O)C1=C(N)Oc2cc(O)ccc2C1c1ccc([N+](=O)[O-])cc1 (stereo not given)	-2	4	-3	3	-44*
COc1ccc(CN2CCNC(=O)C2CC(=O)NCCCC2CCCC2)c(C)c1C (stereo not given)	3	-1	-5	-9	-26*
CC(C)(C)NC(=O)CSCc1c(Cl)cccc1Cl	-1	-2	2	7	-31*
CO[C@@H]1CC[C@H]2CCOc3ccc(C#N)cc3C(=O)N(C)C[C@@H](OC)[C@H](C)C(=O)N(C)C[C@@H]1O2	.	-2	16	.	2
CC(C)c1ccc2c(c1)C1(NN=C(c3ccccc3)S1)C(=O)N2 (stereo not given)	.	.	50*	0	.
Cc1ccccc1S(=O)(=O)NCC[C@H]1CC[C@H](NC(=O)C2CCCC2)[C@H](CO)O1	1	1	-15	.	2
CC(C(=O)NC1C=CS(=O)(=O)C1)N1C(=O)/C(=C/c2cccc(Cl)c2)SC1=S (stereo not given)	1	-1	3	-14	-28*
Cc1noc(C)c1S(=O)(=O)Nc1ccc2c(c1)C(=O)N([C@H](C)CO)C[C@H](C)[C@@H](CN(C)C(=O)Nc1ccc(F)cc1)O2	-2	.	.	.	-3
O=C(COC(=O)/C=C/c1ccccc1Cl)NC(=O)NCc1ccccc1	8.9*	-1	-16	-12	2
Cc1cc(C)c(S(=O)(=O)/N=C2\C=C(Nc3ccc(C(=O)O)cc3)C(=O)c3ccccc32)c(C)c1	-2	-1	.	3	-9
Nc1[nH]c(C(=O)c2ccccc2)c(-c2ccc(F)cc2)c1C(=O)NCc1ccccc1	0	0	.	.	3
CC(C)NC(=O)N1CCCN(c2nc3ccc(Cl)cc3s2)CC1	-2	0	-3	-8	-24*
COc1cc([N+](=O)[O-])cc(/C=N/NC(=O)Cn2nc(C)cc2C)c1O	0	.	63*	-7	-5
O=C(Cn1ccccc1=S)c1ccc(Cl)c(Cl)c1	-1	4	.	.	-34*
CC(=O)Nc1ccc(/C=C(\C#N)C(=O)NC2CCCCC2)cc1	3	1	18	-5	-26*
COC(=O)CC1(c2ccc(OC)cc2)C(=O)c2ccccc2C1=O	-1	7	4	-8	-26*
Cc1ccc(S(=O)(=O)NN2C(=O)/C(=C/c3cccs3)SC2=S)cc1	3	0	3	8	-34*
O=C(Cc1ccc(Cl)cc1Cl)Nc1ccncc1Cl	2	6	-15	4	-8
C[C@H]1CN([C@@H](C)CO)C(=O)c2cc(N(C)C)ccc2O[C@@H]1CN(C)C	-4	.	.	.	.
C[C@H](CO)N1C[C@H](C)[C@@H](CN(C)S(=O)(=O)c2ccc(F)cc2)OCCCC[C@H](C)Oc2ccc(NC(=O)Nc3cccc4ccccc34)cc2C1=O	-2	-1	-6	.	3
S=C(NCc1ccco1)Nc1ccc(Br)cc1Cl	-2	-1	.	-3	-37*
C/C=C/c1ccc([C@H]2[C@@H](CO)N(C(=O)NCCC)[C@H]2CNC(=O)C2CC2)cc1	3	.	2	.	-8

High-throughput results from PubChem BioAssay.
